Results from ChEMBL document CHEMBL1961873, “Compounds: GSK PKIS; Assays: Nanosyn kinase panel” (2012).

Tests used:
[1] = molecular target: Serine/threonine-protein kinase pim-2 (Homo sapiens) (UniProt Q9P1W9); conditions: at 1 µM;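 note: each value is a mean of the inhibition measurements against the kinase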
[2] = molecular target: Serine/threonine-protein kinase pim-3 (Homo sapiens) (UniProt Q86V86); conditions: at 0.1 µM
[3] = molecular target: Serine/threonine-protein kinase pim-3 (Homo sapiens) (UniProt Q86V86); conditions: at 1 µM
[4] = molecular target: T1, MAP kinase-activated protein kinase 5 (Homo sapiens) (UniProt Q8IW41); conditions: at 0.1 µM
T1 sequence (whole entry): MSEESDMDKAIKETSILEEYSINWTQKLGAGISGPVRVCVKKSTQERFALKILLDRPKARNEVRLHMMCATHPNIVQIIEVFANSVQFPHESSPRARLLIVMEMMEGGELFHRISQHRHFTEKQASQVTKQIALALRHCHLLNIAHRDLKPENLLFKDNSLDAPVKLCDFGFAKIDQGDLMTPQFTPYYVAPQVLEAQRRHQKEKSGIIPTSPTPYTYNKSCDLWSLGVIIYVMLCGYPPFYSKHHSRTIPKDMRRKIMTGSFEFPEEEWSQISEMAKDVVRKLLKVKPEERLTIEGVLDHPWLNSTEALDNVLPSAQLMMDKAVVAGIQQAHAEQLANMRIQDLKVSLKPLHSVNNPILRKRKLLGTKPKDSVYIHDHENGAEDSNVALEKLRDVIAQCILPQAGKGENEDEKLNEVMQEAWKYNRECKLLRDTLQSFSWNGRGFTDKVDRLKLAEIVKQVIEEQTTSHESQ

[5] = molecular target: T1, MAP kinase-activated protein kinase 5 (Homo sapiens); conditions: at 1 µM
[6] = molecular target: Serine/threonine-protein kinase SIK1 (Homo sapiens) (UniProt P57059); conditions: at 0.1 µM
Chain of Serine/threonine-protein kinase SIK1 (Homo sapiens) (P57059 whole entry): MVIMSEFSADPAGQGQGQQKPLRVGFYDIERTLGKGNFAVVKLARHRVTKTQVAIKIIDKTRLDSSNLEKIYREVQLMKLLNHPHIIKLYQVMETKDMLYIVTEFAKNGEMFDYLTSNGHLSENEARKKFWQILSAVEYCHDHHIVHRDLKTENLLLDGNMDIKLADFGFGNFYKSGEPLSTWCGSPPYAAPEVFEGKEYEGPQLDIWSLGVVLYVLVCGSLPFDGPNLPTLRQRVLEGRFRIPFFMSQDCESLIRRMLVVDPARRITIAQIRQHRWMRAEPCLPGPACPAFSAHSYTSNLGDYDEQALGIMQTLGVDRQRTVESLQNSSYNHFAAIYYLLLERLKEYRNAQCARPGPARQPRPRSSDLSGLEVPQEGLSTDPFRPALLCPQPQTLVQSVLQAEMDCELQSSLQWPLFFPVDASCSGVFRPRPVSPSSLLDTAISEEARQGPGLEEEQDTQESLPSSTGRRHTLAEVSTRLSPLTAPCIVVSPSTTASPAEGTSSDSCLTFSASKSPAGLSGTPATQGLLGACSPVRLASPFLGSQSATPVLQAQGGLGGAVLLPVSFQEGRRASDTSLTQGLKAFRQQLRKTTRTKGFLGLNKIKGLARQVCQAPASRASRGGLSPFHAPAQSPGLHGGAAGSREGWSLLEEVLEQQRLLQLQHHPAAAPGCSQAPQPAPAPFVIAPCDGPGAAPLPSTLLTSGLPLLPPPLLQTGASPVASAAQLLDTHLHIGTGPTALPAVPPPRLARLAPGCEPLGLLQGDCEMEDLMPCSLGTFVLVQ

[7] = molecular target: Serine/threonine-protein kinase SIK1 (Homo sapiens) (UniProt P57059); conditions: at 1 µM
[8] = molecular target: Serine/threonine-protein kinase SIK2 (Homo sapiens) (UniProt Q9H0K1); conditions: at 0.1 µM
Chain of Serine/threonine-protein kinase SIK2 (Homo sapiens) (Q9H0K1 whole entry, looked up): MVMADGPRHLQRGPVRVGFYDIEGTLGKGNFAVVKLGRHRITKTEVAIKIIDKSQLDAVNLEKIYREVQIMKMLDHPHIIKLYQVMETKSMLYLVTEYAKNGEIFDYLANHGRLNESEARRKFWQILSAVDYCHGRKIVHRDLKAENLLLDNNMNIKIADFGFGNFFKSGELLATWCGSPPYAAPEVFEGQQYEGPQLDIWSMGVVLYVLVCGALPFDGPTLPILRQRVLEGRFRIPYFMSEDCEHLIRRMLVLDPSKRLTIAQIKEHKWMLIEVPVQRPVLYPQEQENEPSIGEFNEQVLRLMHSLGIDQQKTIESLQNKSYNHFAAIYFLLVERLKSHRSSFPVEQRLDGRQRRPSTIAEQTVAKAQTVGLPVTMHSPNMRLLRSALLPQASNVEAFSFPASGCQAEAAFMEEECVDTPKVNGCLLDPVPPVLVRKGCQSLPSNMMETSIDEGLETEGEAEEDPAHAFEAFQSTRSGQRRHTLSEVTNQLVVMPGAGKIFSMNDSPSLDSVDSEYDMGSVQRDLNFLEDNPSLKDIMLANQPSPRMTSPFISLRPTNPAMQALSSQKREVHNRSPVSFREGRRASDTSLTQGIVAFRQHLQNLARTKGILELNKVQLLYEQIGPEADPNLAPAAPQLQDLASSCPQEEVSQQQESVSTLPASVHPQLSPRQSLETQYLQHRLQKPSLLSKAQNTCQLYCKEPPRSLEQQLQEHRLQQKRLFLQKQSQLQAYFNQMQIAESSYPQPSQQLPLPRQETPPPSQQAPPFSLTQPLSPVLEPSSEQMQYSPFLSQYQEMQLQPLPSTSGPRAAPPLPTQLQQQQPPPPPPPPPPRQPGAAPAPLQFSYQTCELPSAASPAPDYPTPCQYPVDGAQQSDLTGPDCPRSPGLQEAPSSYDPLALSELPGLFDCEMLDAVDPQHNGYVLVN

[9] = molecular target: Serine/threonine-protein kinase SIK2 (Homo sapiens) (UniProt Q9H0K1); conditions: at 1 µM
[10] = molecular target: T2, Serine/threonine-protein kinase TBK1 (Homo sapiens) (UniProt Q9UHD2); conditions: at 0.1 µM;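 note: values are the mean TBK1 inhibition, taken from the GSK PKIS screening data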
T2 sequence (whole entry): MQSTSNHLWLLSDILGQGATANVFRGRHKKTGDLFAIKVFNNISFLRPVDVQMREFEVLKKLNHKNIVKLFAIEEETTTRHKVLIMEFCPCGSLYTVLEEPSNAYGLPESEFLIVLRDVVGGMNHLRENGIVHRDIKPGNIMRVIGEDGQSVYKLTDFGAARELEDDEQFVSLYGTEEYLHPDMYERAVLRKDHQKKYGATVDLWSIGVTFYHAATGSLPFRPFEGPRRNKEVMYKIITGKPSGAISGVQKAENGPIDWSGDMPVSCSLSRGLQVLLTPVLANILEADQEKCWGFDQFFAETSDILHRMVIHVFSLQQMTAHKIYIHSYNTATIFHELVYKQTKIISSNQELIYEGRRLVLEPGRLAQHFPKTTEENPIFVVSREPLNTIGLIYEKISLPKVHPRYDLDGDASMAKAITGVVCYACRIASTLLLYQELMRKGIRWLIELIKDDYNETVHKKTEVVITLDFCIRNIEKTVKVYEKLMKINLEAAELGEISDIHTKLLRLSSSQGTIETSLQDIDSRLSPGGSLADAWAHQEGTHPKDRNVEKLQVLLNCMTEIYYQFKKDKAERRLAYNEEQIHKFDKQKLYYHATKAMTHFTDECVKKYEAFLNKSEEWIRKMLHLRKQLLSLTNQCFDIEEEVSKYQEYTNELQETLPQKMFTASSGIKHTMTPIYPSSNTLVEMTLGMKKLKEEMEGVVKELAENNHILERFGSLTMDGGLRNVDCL

Chain of Serine/threonine-protein kinase pim-2 (Homo sapiens) (Q9P1W9 whole entry, looked up): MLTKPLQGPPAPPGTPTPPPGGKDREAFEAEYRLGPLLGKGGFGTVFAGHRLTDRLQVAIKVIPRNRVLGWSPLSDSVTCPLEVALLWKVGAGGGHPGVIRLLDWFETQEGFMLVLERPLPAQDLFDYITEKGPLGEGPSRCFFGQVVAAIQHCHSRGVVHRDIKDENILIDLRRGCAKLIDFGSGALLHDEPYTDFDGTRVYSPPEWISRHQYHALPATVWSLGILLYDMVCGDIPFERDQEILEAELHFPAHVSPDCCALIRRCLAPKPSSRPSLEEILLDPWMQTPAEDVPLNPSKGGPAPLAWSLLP

With CCn1c(-c2nonc2N)nc2c(C#CC(C)(C)O)nc(CN3CCCC3)cc21 the inhibition [1] was 1.6%, the inhibition [2] was -0.35% and the inhibition [3] was 0.7%. The inhibition [4] was -0.65%, the inhibition [5] was -1.46% and the inhibition [6] was -1.04%. The inhibition [7] was 0.38%, the inhibition [8] was -6.78% and the inhibition [9] was -1.41%. It also gave an inhibition [10] of 1.77%.

Cc1nnc(-c2ccc(C)c(-c3ccc(C(=O)Nc4cccc(C#N)c4)cc3)c2)o1 was tested, and the inhibition [1] was 0.22%, the inhibition [2] was 0.95% and the inhibition [3] was 2.47%. It also gave an inhibition [4] of 0.95%, an inhibition [5] of 0.82% and an inhibition [6] of 3.54%. It also gave an inhibition [7] of 4.65%, an inhibition [8] of 4.14% and an inhibition [9] of 3.76%. The inhibition [10] was 5.08%.

CN1CCC(C(=O)Nc2n[nH]c3nnc(-c4ccccc4)cc23)CC1 gave an inhibition [1] of 1.49%, an inhibition [2] of -0.11% and an inhibition [3] of 3.84%. The inhibition [4] was 1.41%, the inhibition [5] was 3.73% and the inhibition [6] was 7.3%. The inhibition [7] was 7.57%, the inhibition [8] was 6.82% and the inhibition [9] was 8.16%. The inhibition [10] was 2.09%.

In the case of COc1ccc(-c2nn3ncccc3c2-c2ccnc(Nc3ccc(Cl)c(C(F)(F)F)c3)n2)cc1, the inhibition [1] is reported as 0.14%, the inhibition [2] is reported as 1.02% and the inhibition [3] is reported as 2.53%. The inhibition [4] was 1.42%, the inhibition [5] was 1.91% and the inhibition [6] was 2.76%. The inhibition [7] was 5.43%, the inhibition [8] was 5.44% and the inhibition [9] was 1.72%. It also gave an inhibition [10] of 0.22%.

Work on NC(=O)c1ccc(-c2nc(-c3ccccn3)c(-c3ccc4c(c3)OCO4)[nH]2)cc1 yielded an inhibition [1] of 0.78%, an inhibition [2] of 0.11% and an inhibition [3] of 0.3%. The inhibition [4] was 0.77%, the inhibition [5] was 1.22% and the inhibition [6] was 3.17%. For the same compound, the inhibition [7] was 5.25%, the inhibition [8] was 7.51% and the inhibition [9] was 11.6%. The inhibition [10] was 2.24%.

Cc1cccc(-c2n[nH]cc2-c2ccc3ncccc3n2)n1 was tested, and the inhibition [1] was -0.16%, the inhibition [2] was -1.47% and the inhibition [3] was -1.14%. For the same compound, the inhibition [4] was 0.08%, the inhibition [5] was 0.05% and the inhibition [6] was -0.73%. It also gave an inhibition [7] of 3.97%, an inhibition [8] of 3.18% and an inhibition [9] of 13.8%. It also gave an inhibition [10] of -2.48%.

NC(=O)c1cccc(Nc2nccc(Nc3cccc4[nH]ncc34)n2)c1 showed an inhibition [1] of 1.09%, an inhibition [2] of -0.77% and an inhibition [3] of 3.49%. It also gave an inhibition [4] of -1.41%, an inhibition [5] of -1% and an inhibition [6] of 14.8%. For the same compound, the inhibition [7] was 68.5%, the inhibition [8] was -4.28% and the inhibition [9] was 32.5%. For the same compound, the inhibition [10] was 0.88%.

For O=C1NC(=O)C(c2ccc(Cl)cc2)=C1Nc1ccc(Cl)c(C(=O)O)c1, the inhibition [1] was 0.1%, the inhibition [2] was 0.19% and the inhibition [3] was -0.33%. It also gave an inhibition [4] of -0.91%, an inhibition [5] of -0.59% and an inhibition [6] of -6.41%. The inhibition [7] was -4.82%, the inhibition [8] was -6% and the inhibition [9] was -3.21%. For the same compound, the inhibition [10] was -0.72%.

With Fc1cccc(COc2ccc(Nc3ncnc4sc(-c5cccs5)cc34)cc2Cl)c1 the inhibition [1] was 1.54%, the inhibition [2] was 0.47% and the inhibition [3] was 1.27%. For the same compound, the inhibition [4] was 0.51%, the inhibition [5] was 0.8% and the inhibition [6] was 0.72%. The inhibition [7] was 7.28%, the inhibition [8] was 2.25% and the inhibition [9] was -2.41%. For the same compound, the inhibition [10] was 0.83%.

Compound COc1cccc(-n2ncc3c(N/N=C/c4cccc(F)c4)ncnc32)c1 has an inhibition [1] of -2.82%, an inhibition [2] of -0.58% and an inhibition [3] of -0.78%. For the same compound, the inhibition [4] was 0.63%, the inhibition [5] was 0.71% and the inhibition [6] was 5.56%. It also gave an inhibition [7] of 11.9%, an inhibition [8] of 5.11% and an inhibition [9] of 14.4%. The inhibition [10] was 1.92%.

Compound CCn1c(-c2nonc2N)nc2c(C#CC(C)(C)O)nc(OC[C@@H](N)c3ccccc3)cc21 has an inhibition [1] of 2.38%, an inhibition [2] of 0.56% and an inhibition [3] of 5.51%. The inhibition [4] was -0.92%, the inhibition [5] was -1.02% and the inhibition [6] was 1.01%. It also gave an inhibition [7] of 0.3%, an inhibition [8] of -1.91% and an inhibition [9] of 1.75%. It also gave an inhibition [10] of 0.4%.

For O=C(Nc1n[nH]c2nc(-c3ccco3)c(Br)cc12)C1CC1, the inhibition [1] was 0.42%, the inhibition [2] was -1.42% and the inhibition [3] was -2.95%. The inhibition [4] was 0.87%, the inhibition [5] was 0.07% and the inhibition [6] was 2.49%. It also gave an inhibition [7] of 5.66%, an inhibition [8] of 3.56% and an inhibition [9] of 5%. For the same compound, the inhibition [10] was 6.52%.

Work on Fc1cccc(COc2ccc(Nc3ncnc4cc(-c5ccc[nH]5)sc34)cc2Cl)c1 yielded an inhibition [1] of -2.72%, an inhibition [2] of -0.5% and an inhibition [3] of 1.49%. For the same compound, the inhibition [4] was 0.74%, the inhibition [5] was 0.9% and the inhibition [6] was 3.04%. It also gave an inhibition [7] of 8.63%, an inhibition [8] of 3.89% and an inhibition [9] of 7.67%. For the same compound, the inhibition [10] was 2.35%.

Work on CS(=O)(=O)CCNCc1ccc(-c2ccc3ncnc(Nc4ccc(OCc5cccc(F)c5)c(C(F)(F)F)c4)c3c2)o1 yielded an inhibition [1] of 0.66%, an inhibition [2] of 0.74% and an inhibition [3] of 0.16%. It also gave an inhibition [4] of 1.63%, an inhibition [5] of 2.16% and an inhibition [6] of 0.39%. It also gave an inhibition [7] of 9.67%, an inhibition [8] of 2.19% and an inhibition [9] of 10.8%. For the same compound, the inhibition [10] was 1.68%.

In the case of COc1cc(C)c(NC(=O)CN(C)C)cc1Nc1nc(Nc2cccc(F)c2C(N)=O)c2cc[nH]c2n1, the inhibition [1] is reported as 2.33%, the inhibition [2] is reported as 0.35% and the inhibition [3] is reported as 16.3%. The inhibition [4] was 0.4%, the inhibition [5] was 1.56% and the inhibition [6] was 1.57%. For the same compound, the inhibition [7] was 5.28%, the inhibition [8] was 0.18% and the inhibition [9] was -4.44%. The inhibition [10] was 1.95%.

Compound CCn1c(-c2nonc2N)nc2cncc(C(=O)N3CC[C@H](N)C3)c21 has an inhibition [1] of 48.2%, an inhibition [2] of 51.5% and an inhibition [3] of 78.9%. For the same compound, the inhibition [4] was 1.81%, the inhibition [5] was 2.26% and the inhibition [6] was 5.73%. For the same compound, the inhibition [7] was 9.11%, the inhibition [8] was 4.34% and the inhibition [9] was 10.1%. It also gave an inhibition [10] of 3.11%.

c1cnn2ncc(-c3ccnc(Nc4ccc5c(c4)OCCO5)n3)c2c1 showed an inhibition [1] of 4.39%, an inhibition [2] of 0.84% and an inhibition [3] of 16.2%. It also gave an inhibition [4] of 1.78%, an inhibition [5] of 2.58% and an inhibition [6] of 9.87%. For the same compound, the inhibition [7] was 20.4%, the inhibition [8] was 11.1% and the inhibition [9] was 17.7%. It also gave an inhibition [10] of 3.41%.

Work on CCN1CCC(CC(=O)Nc2n[nH]c3nc(-c4cccs4)c(Br)cc23)CC1 yielded an inhibition [1] of 1.48%, an inhibition [2] of -0.6% and an inhibition [3] of 5.95%. For the same compound, the inhibition [4] was -1.45%, the inhibition [5] was -0.83% and the inhibition [6] was -7.57%. It also gave an inhibition [7] of -6.71%, an inhibition [9] of -4.25% and an inhibition [10] of -0.25%.

In the case of COc1cc2ncn(-c3cc(OCc4ccccc4Cl)c(C(N)=O)s3)c2cc1OC, the inhibition [1] is reported as 4.79%, the inhibition [2] is reported as 1.01% and the inhibition [3] is reported as 8.63%. It also gave an inhibition [4] of -0.46%, an inhibition [5] of 0.67% and an inhibition [6] of -2.01%. For the same compound, the inhibition [7] was 28%, the inhibition [8] was 2.69% and the inhibition [9] was 26.6%. It also gave an inhibition [10] of 3.64%.
